Screening results: PubChem, National Center for Advancing Translational Sciences (NCATS)
In the library only some 11% were active in any assay of this set; here they are far more common.
Pf growth 48h: Primary qHTS for delayed death inhibitors of the malarial parasite plastid, 48 hour incubation; P. falciparum luciferase growth in erythrocytes, 48 h; Potency, µM (doses to about 28.7 µM), for inactives: top-dose activity change, negative = inhibition, hits mostly inhibitors; hit rate 5.9% among 310,000; AID 504832, 2011
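Cell-based growth assay: transgenic P. falciparum expressing firefly luciferase, cultured in red cells within RPMI 1640 containing 0.5% w/v Albumax, 24 mM bicarbonate and gentamycin. A drop in luciferase activity indicates inhibition.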
Pf growth 96h: Primary qHTS for delayed death inhibitors of the malarial parasite plastid, 96 hour incubation. AID 504834, 2011. P. falciparum luciferase reporter growth, 96 h. hit rate 6.9% among 320,000. Potency, µM (doses to about 28.7 µM), inactives show at the highest dose activity change, negative = inhibition, hits mostly inhibitors
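Parasite growth measured via integrated firefly luciferase reporter in P. falciparum. Infected erythrocytes at 2% hematocrit, 0.05% parasitemia final were treated 96 hours at 37 C under 5% CO2, and luminescence was read.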
AMA1-RON2 inh: qHTS for Inhibitors of AMA1-RON; Towards Development of Antimalarial Drug Lead: Primary Screen; AID 720542, 2013; Potency, µM (highest dose often 58.2 µM), for inactives: at the top dose activity change, negative = inhibition, actives largely listed as inhibitors; AlphaScreen AMA1-biotinylated RON2 peptide binding; hit rate 0.2% among 360,000;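 further: 0% = vehicle wells and -100% = peptide control; nearly all actives have a fitted effect of over 45% in size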
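AMA1 (3D7) with his tag at 25 nM final met compounds first, then biotinylated RON2 peptide at 25 nM; detection used donor plus acceptor beads, 10 µg/mL apiece, read by AlphaScreen after 30 min at room temperature.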
HCV inh: qHTS Assay for Inhibitors of Hepatitis C Virus (HCV). Huh7.5.1 HCVcc-Cre infection, luciferase reporter, 44 h. Potency, µM (series often up to 41.8 µM), for the others: at the top dose activity change, negative = inhibition, actives largely listed as inhibitors. hit rate 3.4% among 340,000. AID 651820, 2012
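Whole-lifecycle infectious HCVcc-Cre system; cells 1,000/well, compound then virus (~0.5 moi) added 4 h after plating, 44 h culture. Luciferase read 15 sec following 15 min substrate incubation, room temp.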
The depositor's hits bear a star; [ ] = dose if it differs, or a comment. The call rests on the fitted dose curve; in most records, active means well fitted curve in the direction sought with a large enough effect; inconclusive means small, poorly fitted or top-dose-only effect, or another doubt; inactive means no such curve, though single readings can be large; an effect the other way counts as inactive or inconclusive. Unless noted, on the % scale 0 is the no-effect control and ±100 the full control effect; potency means the concentration at half of the fitted maximal effect.

`Cn1c(/C=N/Nc2nc3ccccc3[nH]2)nc2ccccc21` gave Pf growth 48h -17%, Pf growth 96h inconclusive, AMA1-RON2 inh -20% and HCV inh inconclusive.
`CCN(CC)C(=O)Cn1c(=O)c2ccccc2n2c(=S)sc(-c3cccc(C)c3)c12` gave Pf growth 48h inconclusive, Pf growth 96h 2.1µM*, AMA1-RON2 inh 0% and HCV inh 0.56µM*.
`COc1ccc(-n2nc(C(=O)NCC(=O)NCc3ccc(F)cc3)c3ccccc3c2=O)cc1` gave Pf growth 48h inconclusive, Pf growth 96h 6.6µM*, AMA1-RON2 inh -18% and HCV inh -17%.
Screening Cc1ccccc1C(=O)Nc1ccccc1N1CCN(C(=O)c2ccccc2)CC1 returned Pf growth 48h 12µM*, Pf growth 96h 18%, AMA1-RON2 inh -9% and HCV inh -15%.
`COc1cc2c(cc1OC)C1=C(C#N)COCN1CC2` gave Pf growth 48h inconclusive, Pf growth 96h 3.7µM*, AMA1-RON2 inh 0% and HCV inh -10%.
For COc1cccc(C(c2nnnn2CS(=O)(=O)c2ccc(C)cc2)N2CCN(C)CC2)c1OC (stereo not given) the results were Pf growth 48h inconclusive, Pf growth 96h 34%, AMA1-RON2 inh -11% and HCV inh 10%.
`COc1ccccc1-c1c(C)nn2c(N3CCC4(CC3)OCCO4)cc(C)nc12` gave Pf growth 48h inconclusive, Pf growth 96h 12%, AMA1-RON2 inh 3% and HCV inh inconclusive.
COc1ccc(C(C)=O)cc1COC(=O)c1c(C)noc1C was read as Pf growth 96h -25%, AMA1-RON2 inh 3% and HCV inh 10µM*.
For CC(Oc1ccccc1)C(=O)Nc1nc(-c2ccccn2)cs1 (stereo not given) the results were Pf growth 48h 1.9µM*, Pf growth 96h 2.3µM*, AMA1-RON2 inh 45% and HCV inh inconclusive.
For CCOC(=O)c1c(-c2ccc(-c3ccccc3)cc2)csc1NC(=O)CNCCN(C)C the results were Pf growth 96h inconclusive, AMA1-RON2 inh -1% and HCV inh 5.6µM*.
Screening CC1CN(C2CCCCC2)C(=O)NC1=O (stereo not given) returned AMA1-RON2 inh 0% and HCV inh 10%.
CCCc1cc(=O)[nH]c(SCC(=O)N2c3ccccc3CC2C)n1 (stereo not given) was read as AMA1-RON2 inh -5% and HCV inh 13%.
`CCc1nccn1-c1cc(C(C)(C)C)nc2c(-c3ccc(Cl)cc3)cnn12` gave Pf growth 48h 50%, Pf growth 96h 13µM*, AMA1-RON2 inh 7% and HCV inh 11%.
CC(=O)c1ccc(N2CCN(c3ccc(S(=O)(=O)NCCCN(C)C)cc3[N+](=O)[O-])CC2)cc1 was read as Pf growth 48h inconclusive, Pf growth 96h 13µM*, AMA1-RON2 inh -7% and HCV inh 11µM*.
For Cc1cc(-c2nc3cccnc3s2)ccc1NS(=O)(=O)c1ccc2c(c1)OCCO2 the results were Pf growth 48h -2%, Pf growth 96h 46%, AMA1-RON2 inh 0% and HCV inh 8%.
`CN1CCC(OC(=O)c2ccccc2Cl)CC1` gave Pf growth 48h 23%, Pf growth 96h 24%, AMA1-RON2 inh inconclusive and HCV inh 3%.
`COCCNC(=O)C1CCCN(C(=O)c2sc(-c3ccccc3)nc2C)CC1` (stereo not given) gave AMA1-RON2 inh -1%.
Screening CC(=O)c1c(C)[nH]c(C(=O)Nc2cc(C)cc(C)c2)c1C returned Pf growth 96h 5.9µM*, AMA1-RON2 inh -9% and HCV inh inconclusive.
For COc1ccc(CC(=O)N2CCC(c3ccccc3)C2)cc1 (stereo not given) the results were Pf growth 48h 40%, Pf growth 96h 41%, AMA1-RON2 inh 0% and HCV inh 5%.
Screening COC(=O)[C@H](CC(C)C)N(Cc1ccccc1)S(=O)(=O)N(Cc1ccc(OC)cc1)[C@@H](CC(C)C)C(=O)OC returned AMA1-RON2 inh -21% and HCV inh -8%[8.37 µM].
For CC(C)CC1NC(=O)N(CC(=O)Nc2ccc(-c3ccccc3)cc2)C1=O (stereo not given) the results were Pf growth 48h -5%, Pf growth 96h -1%, AMA1-RON2 inh 15% and HCV inh inconclusive.
Screening COc1ccc(NC(C)C(=O)Nc2cccc(S(=O)(=O)N3CCOCC3)c2)cc1OC (stereo not given) returned AMA1-RON2 inh 5% and HCV inh 13µM*.
For CN(CC(=O)NCCc1ccccc1)Cc1ccco1 the results were Pf growth 48h 87%, Pf growth 96h 81%, AMA1-RON2 inh 0% and HCV inh -3%.
For Cc1cc(Br)ccc1NC(=O)CN(C)C(=O)C1CCN(c2ncnc3sc(C)c(C)c23)CC1 the results were AMA1-RON2 inh -15% and HCV inh 10µM*.
CCN(CC)S(=O)(=O)c1ccc(NC(=O)Nc2cccc(C(F)(F)F)c2)cc1 was read as Pf growth 48h 5.2µM*, AMA1-RON2 inh 5% and HCV inh 11µM*.
Screening CC(=O)Nc1sc2c(c1C#N)CCC(C)C2 (stereo not given) returned Pf growth 48h 3%, Pf growth 96h 8%, AMA1-RON2 inh 1% and HCV inh -14%.
For COCCn1c(=O)[nH]c2cc(C(=O)NCCCN3CCN(c4ccc(F)cc4)CC3)ccc2c1=O the results were Pf growth 48h 8%, Pf growth 96h inconclusive, AMA1-RON2 inh 5% and HCV inh 10µM*.
For CCOC(=O)c1ccc(-c2ccc(/C=C(\C#N)C(=O)NCC3CCCO3)o2)cc1 (stereo not given) the results were Pf growth 48h 28%, Pf growth 96h 20%, AMA1-RON2 inh -11% and HCV inh -29%.
COC(=O)c1ccc(Cn2c(C)c(C(=O)Nc3cccc(Oc4ccccc4)c3)sc2=O)o1 was read as AMA1-RON2 inh -13%.
For Cc1ccc(C(=O)NCc2nnc(SCC(=O)Nc3ccccc3)n2C)cc1 the results were Pf growth 48h 32%, Pf growth 96h 3%, AMA1-RON2 inh -3% and HCV inh inconclusive.
For Cc1ccc(NC(=O)CSc2n[nH]c(-c3ccncc3)n2)cc1C the results were Pf growth 48h 12µM*, Pf growth 96h -23%, AMA1-RON2 inh -18% and HCV inh -13%.
`COc1ccc(C(C#N)=Cc2cccc(OC)c2OC)cc1` gave AMA1-RON2 inh 84%.
